# PubChem BioAssay (Tox21)
# Activity calls are given as the source filed them. Calls follow the shape of the dose curve; as a rule, active = well fitted curve in the direction sought with a large enough effect in the repeat runs; inconclusive = weak or mixed curves; inactive = flat fitted curve, though single readings scatter.
# Test: qHTS assay to test for compound auto fluorescence at 535 nm (green) in HEK293 cells (AID 720680)
# Settings: green autofluorescence 485/535 nm; series mostly up to 91.3 µM; fluorescence, % of fluorescein: at the top concentration
# Description: U.S. Tox21 Program National Center for Advancing Translational Sciences [NCATS] NIH Chemical Genomics Center [NCGC] U.S. Environmental Protection Agency [EPA] National Institutes of Environmental Health Sciences [NIEHS] National Toxicology Program [NTP] U.S. Food and Drug Administration [FDA] Tox21 Assay Overview: Compound auto fluorescence often interferes with screening of the compound library against various biological targets and signaling pathways. Some of these compounds may have fluorophoric properties. Such properties may interfere with the assay outputs resulting in false positives and/or negatives. To decrease such complications and ensure the compound activities are relevant in terms of biological response, the Tox21 10K compound library was screened for auto fluorescence. From the fluorophores used as reporter signals in our screening assays, the auto fluorescence equivalencies of compounds against three fluorophores have been evaluated: Triamterene, Fluorescein and Rose Bengal sodium for blue, green and red fluorescence, respectively. The fluorescence intensities were measured using Excitation/Emission wavelengths at 405/460nm, 485/535nm and 540/590nm for blue, green and red labels, respectively. This assay includes the green fluorescence data.
# Tox21 Assay Protocol Summary: 2,000 HEK293 cells in 5 uL of culture medium containing 10% dialyzed FBS per well were dispensed into black wall/clear bottom 1536-well plates using a Multidrop Combi Dispenser (Thermo Scientific). The assay plates were incubated for 4-5 hr at 37C to allow cell attachment to the well bottom, followed by the transfer of 23 nL compound or DMSO vehicle by a pintool work station (Kalypsys, San Diego, CA). After the assay plates were incubated overnight at 37C and 5% CO2, fluorescence intensities in the assay plates were measured by an Envision (PerkinElmer, Shelton, CT) plate reader using three labels for measuring blue, green and red fluorescence at […] 460, 535 and 590nm respectively.
# % is scaled to controls: 0 for no effect and ±100 for the full control effect.
row,Compound,"fluorescence, % of fluorescein"
1,CC(C)(O)c1coc(S(=O)(=O)NC(=O)Nc2c3c(cc4c2CCC4)CCC3)c1,-0.11% (inactive)
2,CC(O)Cn1cnc2c1c(=O)n(C)c(=O)n2C (stereo not given),-0.0718% [at 18.6 µM] (inactive)
3,O=C1OC(=O)c2c(Br)c(Br)c(Br)c(Br)c21,-0.137% (inactive)
4,CCCCCCCC(=O)OCCCCCC,-0.023% (inactive)
5,CC1=CC[C@@]23C[C@@H]1C(C)(C)[C@@H]2CC[C@H]3C,0.0407% (inactive)
6,Cc1ccc(N(CC2=NCCN2)c2cccc(O)c2)cc1,0.0286% [at 46 µM] (inactive)
7,O=CNNC=O,0.0816% [at 95.7 µM] (inactive)
8,O=C(O)CCC(=O)OC[C@@H](NC(=O)C(Cl)Cl)[C@H](O)c1ccc([N+](=O)[O-])cc1,0.0194% [at 46 µM] (inactive)
9,NC(=O)CCCCC(N)=O,-0.0288% (inactive)
10,NC(=O)c1ccccc1[N+](=O)[O-],0.0503% [at 95.7 µM] (inactive)
11,O=C(O)c1cccc(C[C@@H]2COc3ccc(OCc4nc5cc(F)ccc5s4)cc3[C@@H]2O)c1,0.115% (inactive)
12,CC(C)(C(=O)c1cccnc1)c1cccnc1,0.0635% [at 18.6 µM] (inactive)
13,CC12CC3CC(C)(C1)CC(N)(C3)C2,0.108% [at 46 µM] (inactive)
14,COc1ccc(-n2nc(C(F)F)cc2-c2ccc(S(C)=O)cc2)cc1 (stereo not given),0.02% (inactive)
15,CC(CN(CCN(CC(C)OCCO)CC(C)OCCO)CC(C)OCCO)OCCO (stereo not given),-0.0486% [at 95.7 µM] (inactive)
16,O[C@@H](CNC[C@H](O)[C@H]1CCc2cc(F)ccc2O1)[C@@H]1CCc2cc(F)ccc2O1,0.0445% [at 46 µM] (inactive)
17,COC1CCC=CO1 (stereo not given),0.0075% (inactive)
18,CC(=O)OCCC(C)CC(C)(C)C (stereo not given),0.0022% (inactive)
19,CN=C(N)NC(=O)Nc1c(C)cccc1C,-0.0188% [at 46 µM] (inactive)
20,CNCc1ccc(NC(=O)c2c[nH]c3c2C(=O)CCC3)cc1,-0.0943% (inactive)

row,Compound,"fluorescence, % of fluorescein"
1,CS(=O)(=O)c1ccc([C@@H](C[C@H]2CCC(=O)C2)C(=O)Nc2cnccn2)cc1Cl,-0.0187% (inactive)
2,CCC(Cl)CC(Cl)C(Cl)C(Cl)C(Cl)C(C)Cl (stereo not given),0.0197% [at 13.4 µM] (inactive)
3,O=C(Oc1ccccc1)c1ccc2ccccc2c1O,-0.109% (inactive)
4,Nc1cccc2c(N)cccc12,0.21% (inactive)
5,CC(=O)c1ccc[nH]1,-0.0682% (inactive)
6,CO[C@@H]1[C@@H](OC)[C@H](C)[C@@](O)(CC(=O)O)O[C@H]1[C@H](C)[C@H]1O[C@@]2(CC[C@@](C)([C@H]3CC[C@@](C)([C@@H]4O[C@@H]([C@H]5O[C@](C)(O)[C@H](C)C[C@@H]5C)C[C@@H]4OC4C[C@H](OC)[C@@H](OC)[C@H](C)O4)O3)O2)C[C@H](O)[C@H]1C (stereo not given in full),-0.0127% [at 46 µM] (inactive)
7,Nc1ccc(NC(=O)c2ccc(N)cc2)cc1,-0.0141% (inactive)
8,O=C(O)CCS,0.0485% [at 95.7 µM] (inactive)
9,O=C1OC[C@H](Cc2cccc(O)c2)[C@H]1Cc1cccc(O)c1,0.0332% [at 46 µM] (inactive)
10,COC(OC)OC,0.113% (inactive)
11,CCCOC(=O)c1c(Cl)c(Cl)c(Cl)c(Cl)c1C(=O)OCCC,-0.0764% (inactive)
12,C=Cc1ccc(OC(C)=O)cc1,-0.107% (inactive)
13,CCCCOC(=O)CCCCC(=O)OCCCC,-0.0086% (inactive)
14,O=C(O)c1ccc(O)cc1O,0.0426% (inactive)
15,CC1C(C)(C)C2=C(C(=O)CCC2)C1(C)C (stereo not given),-0.0549% (inactive)
16,CSSc1ccoc1C,0.0278% (inactive)
17,CCC(CO)(CO)[N+](=O)[O-],-0.0602% (inactive)
18,CCN(CC)c1ccc(C(=C2C=CC(=[N+](CC)CC)C=C2)c2ccc(S(=O)(=O)O)cc2S(=O)(=O)[O-])cc1,-0.675% (inactive)
19,Nc1nc2ccc(OC(F)(F)F)cc2s1,0.0094% [at 46 µM] (inactive)
20,Cc1ccc2c(c1)CCCN2,-0.04% (inactive)
